Data published in PubChem BioAssay (NCATS).
Records with an inconclusive call do not appear. Entries that show only a call come without a potency. Activity calls are given as the source filed them. Unless noted, the call rests on the fitted dose curve; in most records, active means well fitted curve in the direction sought with a large enough effect; inconclusive means small, poorly fitted or top-dose-only effect, or another doubt; inactive means no such curve, though single readings can be large; an effect the other way counts as inactive or inconclusive.

Columns and labels:
[1] = target: Nuclear receptor subfamily 1 group I member 3 (Homo sapiens) (UniProt Q14994); assay: Primary qHTS for antagonist of constitutive androstane receptor (CAR) against the NCATS DSHEA and TCM libraries (AID 1794836)
Chain of Nuclear receptor subfamily 1 group I member 3 (Homo sapiens) (Q14994 whole entry, looked up): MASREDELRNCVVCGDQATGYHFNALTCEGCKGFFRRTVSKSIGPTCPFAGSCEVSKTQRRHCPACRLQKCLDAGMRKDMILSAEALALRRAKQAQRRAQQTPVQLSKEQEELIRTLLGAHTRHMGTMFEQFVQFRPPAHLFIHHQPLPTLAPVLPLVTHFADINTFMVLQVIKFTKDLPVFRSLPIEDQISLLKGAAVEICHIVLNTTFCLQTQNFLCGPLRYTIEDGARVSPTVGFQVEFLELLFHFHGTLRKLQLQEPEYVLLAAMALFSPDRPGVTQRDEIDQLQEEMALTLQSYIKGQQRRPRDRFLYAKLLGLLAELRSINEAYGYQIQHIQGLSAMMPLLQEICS
Outline: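 HepG2 cells stably carrying hCAR and a CYP2B6 luciferase reporter (2,500 cells/well) attached for 5 h, then received compounds with 48 uM CITCO for 24 h at 37C. ONE-Glo luminescence read antagonism; CellTiter-Fluor (405/540 nm) gave viability.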

[2] = Viability counterscreen for antagonist of constitutive androstane receptor (CAR) against the NCATS DSHEA and TCM libraries (AID 1794837);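 further: compound exposure lasted 24 h before viability reading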
Outline: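 Fluorescence from CellTiter-Fluor reports live-cell protease activity in HepG2-CYP2B6-hCAR cells treated for 24 h with substances alongside 48 uM CITCO.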

[3] = Viability counterscreen for agonist of constitutive androstane receptor (CAR) against the NCATS DSHEA and TCM libraries (AID 1794838)
Outline: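 In agonist mode, PK11195 is added at 0.75 uM final to HepG2-CYP2B6-hCAR cells dosed with test substances. Cultures incubate 24 h at 37C before a protease-based fluorogenic viability readout.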

[4] = target: Nuclear receptor subfamily 1 group I member 3 (Homo sapiens) (UniProt Q14994); assay: Primary qHTS for agonist of constitutive androstane receptor (CAR) against the NCATS DSHEA and TCM libraries (AID 1794839);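 further: HepG2 cells expressing human CAR with a CYP2B6 reporter plus PK11195 antagonist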
Outline: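 Cells stably carrying hCAR and a CYP2B6 reporter (HepG2 background) are seeded and allowed 5 h to adhere. Substances at multiple concentrations are added alongside 0.75 µM PK11195, and luciferase signal is measured after 24 h.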

[5] = HepG2 viability counterscreen (readout 2: ATP content) against the NCATS DSHEA and TCM libraries (AID 1794840);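 further: HepG2 cells exposed to substances for about 24 h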
Outline: (§1)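 Cytotoxicity was assessed in HepG2 cells plated at 1,000 cells/well and exposed for about 24 hours to a concentration series. Protease activity and ATP content were measured sequentially in each well.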

[6] = HepG2 viability counterscreen (readout 1: protease activity) against the NCATS DSHEA and TCM libraries (AID 1794841);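 further: cells exposed to compounds for about 24 h before the protease read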
Outline: as §1

[7] = target: Metallo-beta-lactamase type 2 (Klebsiella pneumoniae) (UniProt C7C422); assay: qHTS to identify inhibitors of the New Delhi Metallo-beta-lactamase (NDM): assay validation screen against the NCATS LOPAC Collection (AID 1794843); further: potency means the concentration at half of the fitted maximal effect;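 on activity change, negative = inhibition: nitrocefin turnover by NDM-1 measured as 485 nm absorbance at plateau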
Chain of Metallo-beta-lactamase type 2 (Klebsiella pneumoniae) (C7C422 whole entry, looked up): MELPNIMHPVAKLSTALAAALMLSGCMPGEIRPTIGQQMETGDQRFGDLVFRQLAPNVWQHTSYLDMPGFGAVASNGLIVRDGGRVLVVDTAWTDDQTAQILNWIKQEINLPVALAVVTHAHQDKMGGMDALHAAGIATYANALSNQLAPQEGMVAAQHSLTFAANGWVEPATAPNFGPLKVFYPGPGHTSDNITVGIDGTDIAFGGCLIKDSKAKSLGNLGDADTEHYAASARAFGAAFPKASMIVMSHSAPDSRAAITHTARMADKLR
Outline: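 Nitrocefin hydrolysis (50 uM substrate stock) by NDM-1, 2 nM final, was followed by 485 nm absorbance after compound preincubation; buffer was 50 mM HEPES pH 7.0, 1 uM ZnSO4, 0.01% Tween20.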

[8] = target: Glutathione peroxidase 1 (Homo sapiens) (UniProt P07203); assay: Primary qHTS Assay for Inhibitors of Recombinant Selenoprotein Glutathione Peroxidase 1 (GPX1) (AID 1845191); further: nearly all actives have a fitted effect of over 65% in size; further: potency means the concentration at half of the fitted maximal effect
Chain of Glutathione peroxidase 1 (Homo sapiens) (P07203 whole entry, looked up): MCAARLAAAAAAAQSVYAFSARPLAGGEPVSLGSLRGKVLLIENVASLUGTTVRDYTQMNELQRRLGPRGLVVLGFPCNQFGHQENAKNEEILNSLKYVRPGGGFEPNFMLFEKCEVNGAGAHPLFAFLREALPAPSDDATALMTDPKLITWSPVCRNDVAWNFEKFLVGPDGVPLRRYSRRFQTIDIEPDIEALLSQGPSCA
Outline: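 Recombinant GPX1 (10 nM final) was preincubated with compound for 30 min at room temperature, then reacted with 1 mM GSH, 0.5 mM CHP, 0.5 mM NADPH and 100 nM glutathione reductase; NADPH fluorescence (340/450 nm) was read at 0 and 15 min.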

[9] = target: Phospholipid hydroperoxide glutathione peroxidase GPX4 (Homo sapiens) (UniProt P36969); assay: Primary qHTS Assay for Inhibitors of Recombinant Selenoprotein Glutathione Peroxidase 4 (GPX4) (AID 1845192); further: nearly all actives have a fitted effect of over 65% in size
Chain of Phospholipid hydroperoxide glutathione peroxidase GPX4 (Homo sapiens) (P36969 whole entry, looked up): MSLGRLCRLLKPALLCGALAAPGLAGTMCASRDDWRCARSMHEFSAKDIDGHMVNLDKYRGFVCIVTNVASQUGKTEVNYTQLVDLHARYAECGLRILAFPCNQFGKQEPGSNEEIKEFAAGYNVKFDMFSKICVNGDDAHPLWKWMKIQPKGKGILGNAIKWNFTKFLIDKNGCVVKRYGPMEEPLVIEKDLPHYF
Outline: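 GR-coupled readout: 100 nM GR, 1 mM GSH, 0.5 mM NADPH; NADPH fluorescence (ex 340/em 450 nm) read at t=0 and after 15 min RT. GPX4 200 nM, preincubated 30 min with compound; substrate 0.5 mM CHP.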

[10] = NCATS anti-infectives library activity on the primary C. elegans qHTS viability assay (AID 1745855; calls by dose curve; further: potency means the concentration at half of the fitted maximal effect)
Outline: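 Viability read-out is GFP fluorescence of PE254-GFP-FLuc C. elegans, measured by laser cytometry (488 nm) at day 0, 3 and 7. Ten L1 worms per well were incubated 7 days at 21 °C with compounds and bacterial capsules in S medium.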

[11] = target: Catechol O-methyltransferase (Homo sapiens) (UniProt P21964); assay: Confirmatory Screen for Target Class Profiling of Small Molecule Inhibitors of Methyltransferases (AID 1745852; calls by dose curve; further: potency means the concentration at half of the fitted maximal effect); settings: MTase-Glo luminescence, SAH detection, recombinant enzyme; measured here: COMT max response; stronger effect = lower value
Chain of Catechol O-methyltransferase (Homo sapiens) (P21964 whole entry, looked up): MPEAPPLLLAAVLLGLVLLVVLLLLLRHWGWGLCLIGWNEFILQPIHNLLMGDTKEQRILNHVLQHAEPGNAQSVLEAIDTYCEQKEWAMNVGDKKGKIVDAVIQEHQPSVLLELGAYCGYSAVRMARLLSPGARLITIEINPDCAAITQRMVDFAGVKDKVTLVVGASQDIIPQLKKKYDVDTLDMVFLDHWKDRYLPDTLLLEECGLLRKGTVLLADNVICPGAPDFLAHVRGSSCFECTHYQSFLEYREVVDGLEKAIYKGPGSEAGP

[12] = target: Guanidinoacetate N-methyltransferase (Homo sapiens) (UniProt Q14353); assay: as above; settings: MTase-Glo luminescence, SAH detection, recombinant enzyme; activity change, negative = inhibition: at 57.3 µM (top of the series) unless noted
[13] = target: Nicotinamide N-methyltransferase (Homo sapiens) (UniProt P40261); assay: as above; settings: MTase-Glo luminescence, SAH detection, recombinant enzyme; measured here: NNMT max response; stronger effect = lower value
Chain of Nicotinamide N-methyltransferase (Homo sapiens) (P40261 whole entry, looked up): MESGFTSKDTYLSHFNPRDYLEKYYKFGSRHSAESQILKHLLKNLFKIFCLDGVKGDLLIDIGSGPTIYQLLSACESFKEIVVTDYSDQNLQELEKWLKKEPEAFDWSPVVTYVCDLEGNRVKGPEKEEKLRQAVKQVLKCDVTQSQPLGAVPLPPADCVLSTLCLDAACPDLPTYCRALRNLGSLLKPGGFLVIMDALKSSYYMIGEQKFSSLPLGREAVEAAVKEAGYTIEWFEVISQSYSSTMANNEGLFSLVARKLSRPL

[14] = target: Phenylethanolamine N-methyltransferase (Homo sapiens) (UniProt P11086); assay: as above; settings: MTase-Glo luminescence, SAH detection, recombinant enzyme; measured here: PNMT max response; stronger effect = lower value
Chain of Phenylethanolamine N-methyltransferase (Homo sapiens) (P11086 whole entry, looked up): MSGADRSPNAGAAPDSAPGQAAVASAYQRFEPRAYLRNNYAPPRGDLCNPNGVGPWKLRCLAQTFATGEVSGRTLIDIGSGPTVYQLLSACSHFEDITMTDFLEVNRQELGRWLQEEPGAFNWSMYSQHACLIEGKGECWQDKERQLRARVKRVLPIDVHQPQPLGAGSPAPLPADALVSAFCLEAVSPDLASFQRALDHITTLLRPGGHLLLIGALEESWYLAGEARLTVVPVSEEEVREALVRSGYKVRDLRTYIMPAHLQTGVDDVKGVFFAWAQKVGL

CNC(C)C(O)c1ccc(O)cc1 (configuration not stated)
outcome [1]: inactive | outcome [2]: inactive | outcome [3]: inactive | outcome [4]: inactive | outcome [5]: inactive | outcome [6]: inactive

NC(=O)c1ccc(OCC(O)CN2CC=C(c3ccc(F)cc3)CC2)cc1 (configuration not stated)
Potency [7]: inactive | Potency [8]: inactive | Potency [9]: inactive

C[N+](C)(C)CC#CCN1CCCC1=O
Potency [7]: inactive | Potency [8]: inactive | Potency [9]: inactive

O=c1c2ccccc2[se]n1-c1ccccc1
Potency [10]: 18.3 µM (active)

C[N+]1(C)C2CCC1CC(OC(=O)c1c[nH]c3ccccc13)C2 (configuration not stated)
Potency [7]: inactive | Potency [8]: inactive | Potency [9]: inactive

CN(C(=O)Cc1ccc(Cl)c(Cl)c1)C(CN1CCCC1)c1cccc(OCC(=O)O)c1 (configuration not stated)
Potency [7]: inactive | Potency [8]: inactive | Potency [9]: inactive

[Cl-].[Cl][Pt].[NH2-].[NH2-].c1ccncc1
Potency [7]: 3.98 µM (active) | Potency [8]: inactive

C[C@]12Cc3cn4c(nc3C=C1CCC1C2CC[C@@]2(C)[C@H]1CC[C@@]2(O)C#N)nc1ccccc14 (some centres not stated)
activity [11]: -23.1% | Potency [12]: 611 nM (active) | activity [13]: -35.3% | activity [14]: -11.6% | Potency [8]: inactive | Potency [9]: inactive

CCS(=O)(=O)Nc1cccc(C(=C2CCCCC2)c2cnc[nH]2)c1
Potency [7]: inactive | Potency [8]: inactive | Potency [9]: inactive

C[N+](C)(C)CCOC(=O)CBr
Potency [7]: inactive | Potency [8]: inactive | Potency [9]: inactive

C[N+]1(C)CCOC(O)(c2ccc(-c3ccc(C4(O)C[N+](C)(C)CCO4)cc3)cc2)C1 (configuration not stated)
Potency [7]: inactive | Potency [8]: inactive | Potency [9]: inactive

CCCN(CCC)[C@@H]1CCc2cccc(O)c2C1
Potency [7]: inactive | Potency [8]: inactive | Potency [9]: inactive

c1ccc2c(N3CCNCC3)cccc2c1
Potency [7]: inactive | Potency [8]: inactive | Potency [9]: inactive

NC(=O)CI
activity [11]: -3.06% | activity change, negative = inhibition [12]: 0.112% | activity [13]: -21.3% | activity [14]: -8.06% | Potency [8]: inactive | Potency [9]: inactive

N[C@@]1(C(=O)O)CC[C@@H](C(=O)O)C1
Potency [7]: inactive | Potency [8]: inactive | Potency [9]: inactive

CN1CCC(c2c[nH]c3ccc(O)cc23)CC1
Potency [7]: inactive | Potency [8]: inactive | Potency [9]: inactive

NC(N)=NOCC[C@H](N)C(=O)O
Potency [7]: inactive | Potency [8]: inactive | Potency [9]: inactive

CC(N)c1cccc(Cl)c1Cl (configuration not stated)
activity [11]: 3.38% | activity change, negative = inhibition [12]: 5.58% | activity [13]: -1.94% | activity [14]: -98.4% | Potency [8]: inactive | Potency [9]: inactive

CCN1C[C@@]2(COC)C3[C@@H](OC)C4[C@@H]1C3([C@@H]1C[C@]3(O)[C@H](OC(=O)c5ccccc5)[C@@H]1[C@]4(OC(C)=O)[C@@H](O)[C@@H]3OC)[C@H](OC)C[C@H]2O
Potency [7]: inactive | Potency [8]: inactive | Potency [9]: inactive

OCc1cnc[nH]1
Potency [7]: inactive | Potency [8]: inactive | Potency [9]: inactive

O=c1ccc2[nH]cc(C3=CCNCC3)c2[nH]1
Potency [7]: inactive | Potency [8]: inactive | Potency [9]: inactive

Clc1cc(I)cc(Cl)c1NC1=NCCN1
Potency [7]: inactive | Potency [8]: inactive | Potency [9]: inactive

CC(C)(C)OC(=O)NC1[C@H]2CNC[C@@H]12 (some centres not stated)
Potency [7]: inactive | Potency [8]: inactive | Potency [9]: inactive

C#CCN[C@H](C)Cc1ccccc1
Potency [7]: inactive | Potency [8]: inactive | Potency [9]: inactive

CCCCC[C@@H](O)C1C(=O)OC(C)[C@H](O)/C=C/C=C/C=C/C=C/C=C(\C)C(O)C(O)C(O)C[C@H](O)C[C@H](O)C[C@H](O)C[C@H](O)C[C@@H]1O (some centres not stated)
Potency [8]: inactive

CC(C)CCC(=O)O[C@H]1CC[C@H]2[C@@H]3CCC4=CC(=O)CC[C@]4(C)[C@H]3CC[C@]12C
Potency [8]: inactive | Potency [9]: inactive

c1ccc2sc(SNC3CCCCC3)nc2c1
Potency [8]: 28.2 µM (active)

CN1C2CCC1CC(OC(c1ccccc1)c1ccccc1N)C2 (configuration not stated)
Potency [8]: inactive | Potency [9]: inactive

Nc1ccc(CCN2CCN(c3cccc(C(F)(F)F)c3)CC2)cc1
Potency [7]: inactive | Potency [8]: inactive | Potency [9]: inactive

C[C@@H](CO)NC(=O)[C@@H]1C=C2c3cccc4[nH]cc(c34)C[C@H]2N(C)C1
Potency [8]: inactive

COC([CH2][Hg])CNC(=O)c1ccccc1OCC(=O)O (configuration not stated)
Potency [8]: inactive | Potency [9]: inactive

C[C@H](Cc1ccc2c(c1)OC(C(=O)O)(C(=O)O)O2)NC[C@H](O)c1cccc(Cl)c1
Potency [7]: inactive | Potency [8]: inactive | Potency [9]: inactive

COc1ccc2c(c1)C13CCCCC1C(C2)N(C)CC3 (configuration not stated)
Potency [7]: inactive | Potency [8]: inactive | Potency [9]: inactive

CC1=C2C[C@H]3[C@@H](CC=C4C[C@@H](O)CC[C@@]43C)[C@@H]2CC[C@]12O[C@@H]1C[C@H](C)CN[C@H]1[C@H]2C
Potency [8]: inactive | Potency [9]: inactive

CC12NC(Cc3ccccc31)c1ccccc12 (configuration not stated)
Potency [7]: inactive | Potency [8]: inactive | Potency [9]: inactive

CP(=O)(O)C1=CCNCC1
Potency [7]: inactive | Potency [8]: inactive | Potency [9]: inactive

NC(N)=Nc1ccc2[nH]c3c(c2c1)C[C@@]1(O)[C@H]2Cc4ccc(O)c5c4[C@@]1(CCN2CC1CC1)[C@H]3O5
Potency [7]: inactive | Potency [8]: inactive | Potency [9]: inactive

O=C(NC1CN2CCC1CC2)c1cc2ccoc2cn1 (configuration not stated)
Potency [7]: inactive | Potency [9]: inactive
